Only some compounds are listed: those with a hit (about 2.2% of all), similar ones and a draw of the others.
C8 TRAIL sens: caspase-8 TRAIL sensitization; inhibition (viability loss, TRAIL sensitization), % at 10 µM; NB7+C8 cells + TRAIL, ATPlite viability luminescence; AID 624354; hit rate 1% among 360,000;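 active = compounds causing at least 50% loss of cell viability in the single-dose screen, relative to plate controls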
iPSC survival up: increases survival of single human iPS cells. survival enhancement, % at 20 µM. hit rate 0.044% among 360,000. hiPSC single-cell survival, ATPlite luminescence; 100% = ROCK inhibitor wells, 0% = DMSO. AID 602274; in the data active = survival enhancement above about 18%;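 note: cells exposed to compounds for 16 hours before the ATP read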
CF NFkB inh: inhibitors of cystic fibrosis induced NF-kB; KKLEB NF-kB-GFP reporter, PAF-induced, GFP fluorescence overnight; inhibition, % at 5 µM; hit rate 0.86% among 360,000; AID 588850;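 active = at least 50% inhibition at 5 µM, scaled per plate between neutral and stimulator controls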;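 note: PAF is a Pseudomonas aeruginosa culture filtrate used as stimulus; plate controls were PAF-stimulated DMSO wells for no effect and unstimulated DMSO wells for full effect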
HIF-2a inh: inhibitors of HIF-2a | hit rate 0.72% among 360,000 | inhibition, % at 18.8 µM | 786-0 RCC cells HIF-2a reporter, luciferase luminescence, overnight;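 active = inhibition of the luminescence signal of 40% or more relative to plate controls, in a single-dose primary screen at 18.75 µM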
PPC-1+TRAIL kill: PPC-1 cancer cell killing with TRAIL present; AID 1443; cell killing (% activity), % at 4 µM or 5 µM; PPC-1 cells + TRAIL, ATPLite viability luminescence; hit rate 0.41% among 220,000;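 active = cell killing above 50% in the first pass at 4 µM, then a duplicate retest at 5 µM averaging 50% or more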;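 note: plate controls were cells with TRAIL plus DMSO for no effect and medium-only wells lacking cells for full effect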
KKLEB tox: reduces viability of KKLEB cystic fibrosis airway cells; KKLEB CF airway cells viability, ATPlite luminescence, overnight; stronger effect = lower value; cells stimulated with P. aeruginosa culture filtrate; activity change (cytotoxicity), % at 5 µM; hit rate 0.36% among 360,000; AID 602141;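 active = corrected activity change at or below -50% at 5 µM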
Active calls of the source: *; . = no result shown; ! = not active in a repeat.

SMILES	C8 TRAIL sens	iPSC survival up	CF NFkB inh	HIF-2a inh	PPC-1+TRAIL kill	KKLEB tox
Cc1cccc2sc(NNC(=O)c3ccc(S(=O)(=O)N4CCCC(C)C4)cc3)nc12 (centres undefined)	67*	0	5	10	12	7
COc1ccc(OC)c(Nc2nc(N)nc(CCl)n2)c1	92*	1	12	18	4	-2
O=C(C1CC(=O)N(c2ccc(F)cc2)C1)N1CCCCCC1 (centres undefined)	-16	1	-2	8	.	4
COc1ccc(NC(=O)C2(C)Cc3c(-c4cccc(C(F)(F)F)c4)ccnc3O2)cn1 (centres undefined)	19	-2	38	31	.	-15
Cc1ccc(NC(=O)c2cc(C)n(-c3ccccc3)c2C)cc1	93*	-3	-6	54*	77*	-73*
CC(Sc1ccccc1)C(=O)N1CCN(S(=O)(=O)c2ccccc2F)CC1 (centres undefined)	-8	0	14	4	.	-10
CN(C)c1ccc(Sc2ccc3nc(N)nc(N)c3c2)cc1	71*	-1	24	-4	.	-31
CCOc1cc(C(=S)N2CCN(C)CC2)ccc1OCC(=O)N1CCCC1	-12	0	-1	16	.	-2
CSC(=S)NN=C(C)c1cccc(C)n1	15	-1	76*	-15	.	-10
COc1ccc2[nH]c3c(C)c4ccncc4c(C)c3c2c1	42	-4	78*	15	29	-40
COc1ccc(N2CCN(C(=O)NCc3ccc(C)cc3)CC2)cc1	7	0	4	-4	.	-4
Cc1c(C(=O)O/N=C(\N)c2ccccn2)cccc1[N+](=O)[O-]	75*	0	-29	-180	48	1
CCCc1ccc(Oc2cn[nH]c2-c2ccc(O)c(C)c2O)cc1	3	0	53*	-78	33	3
COc1ccc2c(c1OC)C(=O)N1C2SC[C@H]1C(=O)NC1CCCC1 (some centres undefined)	-9	0	13	10	.	-5
C#Cc1cccc(C(=O)N2CCCC(Nc3cccc(F)c3)C2)c1 (centres undefined)	-20	0	15	2	.	-3
COc1ccc(C2CC(c3ccc(Br)cc3)=NN2C(=O)CSC2=NN3CCCC(=O)N=C3S2)cc1 (centres undefined)	93*	0	20	6	.	-3
COc1ccc2c(c1)c(=O)oc1cc(OCC(=O)NCC3CCC(C(=O)O)CC3)ccc12 (centres undefined)	0	0	-13	-34	.	8
O=C(C[C@H]1C/C=C\CC[C@H](Cc2ccc(F)cc2)C(=O)OC[C@H]2CCCN2C1=O)N[C@@H](CO)Cc1ccccc1	0	-1	8	-15	.	6
Cc1ccc(N=Nc2cc(C)ccc2N)cc1	69*	-1	-14	-183	34	-23
O=C(O)c1ccc(NC(=S)NC(=O)c2ccc(-c3ccccc3)cc2)cc1	11	0	-23	-138	8	10
CCn1nnc(NC(=O)c2ccc([N+](=O)[O-])o2)n1	4	-2	68*	-29	3	0
O=[N+]([O-])c1ccc(/C=N/Nc2ncccc2[N+](=O)[O-])s1	21	-1	-5	-65	.	-1
O=c1cc(-c2ccccc2)oc2ccc(O)cc12	16	0	-70	-352	20	13
CN=c1scc(-c2ccccc2F)n1/N=C/c1ccc(O)c(O)c1O	84*	-1	-3	-47	47	-34
Cc1ccccc1NC(=O)C(=Cc1ccc(C(=O)O)cc1)C(=O)Nc1ccccc1C	9	-1	0	42*	-4	-44
COc1ccc(CCNC(=O)c2cccnc2SC)cc1	-2	0	5	14	3	5
N#Cc1c(NC(=O)c2ccccc2)sc2c1CCCCC2	53*	-2	2	-129	36	-15
